# KCNQ2 pot = KCNQ2 (rat) channel potentiation | O88943 | CHO-K1 KCNQ2, FluxOR thallium flux fluorescence; active compounds read high | B-score at 10 µM | 0.54% of 310,000 active | AID 2239;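 active = fluorescence ratio B-score at least 3 SD of library B-scores, with initial fluorescence B-score within 3 of them, cut at about 5.3 in these data; same plate scores as AID 2156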;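 note: B-score of peak minus minimum over baseline fluorescence ratio after K+ and Tl+ stimulus; positive B-score means potentiation of KCNQ2 with more thallium influx and brighter signal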
# KCNQ2 block = inhibitors of rat KCNQ2 potassium channel; O88943; CHO-K1 KCNQ2, FluxOR thallium flux, 20 min; active compounds read low; B-score at 10 µM; 1.1% of 310,000 active; AID 2156;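 active = fluorescence ratio B-score at most minus 3 library SDs, with starting brightness B-score within 2 library SDs, cut at about -5.5 in these data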
# Kir21 conf inh = confirmation of mouse Kir2.1 potassium channel inhibitors | shares compounds with KCNQ2 pot | Kir2.1-expressing cells, FluxOR thallium flux fluorescence; active compounds read low | Tl flux remaining, % of negative control (active compounds read low), % at 10 µM | 41% of 2,300 active | AID 2032;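 active = Primary-screen hit whose thallium flux fell at least 3 control SD below untreated wells in both duplicates, with normal baseline fluorescence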
# HEK293 Tl flux = parental HEK293 activity in Kir2.1 inhibitor counter-screen; shares compounds with KCNQ2 pot; parental HEK293 cells, FluxOR thallium flux fluorescence; 0% = unstimulated blank wells; FluxOR signal as % of negative control (100 = no effect), % at 10 µM; 19% of 2,300 active;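 active = dye signal at least 3 control SD above or below untreated wells in both duplicates, raw fluorescence within 3, either direction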;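 note: percent is based on the flux ratio of peak minus minimum fluorescence over baseline F0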
# CHO-K1 Tl ctr = parental CHO-K1 activity in KCNQ2 potentiator counter-screen. shares compounds with KCNQ2 pot. activity increase over 3SD of controls, % at 10 µM. AID 2282. parental CHO-K1 cells, FluxOR thallium flux fluorescence; zero = vehicle mean+3SD, 100% = vehicle-minus-blank window. 43% of 1,200 active;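 active = signal rise of at least 3 SD above the untreated control mean, in both duplicate wells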;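 note: counter screen of KCNQ2 potentiator hits so any rise reflects channel-independent effects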
# KCNQ1 pot spec = tests whether KCNQ2 potentiators also act on human KCNQ1; shares compounds with KCNQ2 pot; CHO KCNQ1 stable, FluxOR thallium flux fluorescence; beyond 3SD, as % of vehicle-control signal; activation over 3SD threshold, % at 10 µM; 28% of 1,200 active; AID 2283;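 active = fluorescence ratio rise of at least 3 SD of vehicle wells above their mean, in both replicate wells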
# Target sequence (P51787 whole entry, looked up): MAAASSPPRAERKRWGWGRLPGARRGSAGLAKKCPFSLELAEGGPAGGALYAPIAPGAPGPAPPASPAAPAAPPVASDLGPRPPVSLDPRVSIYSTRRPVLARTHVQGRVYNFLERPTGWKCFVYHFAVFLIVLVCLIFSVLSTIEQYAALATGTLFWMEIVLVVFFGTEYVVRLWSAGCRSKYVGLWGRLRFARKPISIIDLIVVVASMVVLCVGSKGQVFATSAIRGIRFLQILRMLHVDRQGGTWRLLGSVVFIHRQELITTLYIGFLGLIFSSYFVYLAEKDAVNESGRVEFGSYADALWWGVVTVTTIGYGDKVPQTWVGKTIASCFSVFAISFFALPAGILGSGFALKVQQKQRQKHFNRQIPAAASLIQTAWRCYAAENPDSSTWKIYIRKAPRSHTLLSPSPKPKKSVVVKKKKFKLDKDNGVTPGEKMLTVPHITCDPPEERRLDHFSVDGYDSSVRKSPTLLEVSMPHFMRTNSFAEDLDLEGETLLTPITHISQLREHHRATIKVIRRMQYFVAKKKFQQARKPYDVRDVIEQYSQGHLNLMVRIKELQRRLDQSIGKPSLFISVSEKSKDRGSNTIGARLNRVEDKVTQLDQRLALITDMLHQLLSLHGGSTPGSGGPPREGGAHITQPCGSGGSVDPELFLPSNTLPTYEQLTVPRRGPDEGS
# KCNQ2 pot conf = rat KCNQ2 channel potentiator confirmation; AID 2287; potentiation, less the hit threshold, % at 10 µM; 68% of 1,200 active; CHO-KCNQ2 cells, FluxOR thallium flux fluorescence; shares compounds with KCNQ2 pot;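 active = fluorescence ratio rising 3 SD or more over the vehicle control mean in both replicates, plus primary screen hit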;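 note: peak minus minimum thallium fluorescence divided by baseline after K/Tl stimulus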
# Kir2-1 sel = mouse Kir2.1 off-target activity of KCNQ2 potentiators. activity over 3SD threshold, % at 10 µM. shares compounds with KCNQ2 pot. AID 2345. 2% of 1,200 active. HEK293 Kir2.1, FluxOR thallium flux fluorescence;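 active = fluorescence ratio rise of at least 3 SD above the vehicle-control mean, seen in both replicates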
# KCNQ2 W236L pot = KCNQ2 potentiators acting on retigabine-insensitive rat KCNQ2 W236L mutant | shares compounds with KCNQ2 pot | CHO KCNQ2-W236L, automated patch clamp current | current increase over 3SD of negative controls (%), active compounds read high, % at 25 µM | 10% of 940 active;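 active = current increase at least 3 SD of the untreated controls above them in both duplicate recordings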
# Hits are given with their value; – = inactive; · = no result shown. An excerpt weighted towards active compounds, which were near 1.6% of everything screened.
SMILES,KCNQ2 pot,KCNQ2 block,Kir21 conf inh,HEK293 Tl flux,others
CCc1nnc(NC(=O)C(c2ccccc2)c2ccccc2)s1,–,–,·,·,
COc1ccc(CCNC(=O)C2CCC(C(C)(C)C)CC2)cc1OC (stereo not given),·,–,48%,–,
O=C(Nc1ncc(Br)s1)C(Cc1ccccc1)n1cccc1 (stereo not given),7.3,–,–,188%,CHO-K1 Tl ctr=–;KCNQ1 pot spec=–;KCNQ2 pot conf=8.5;Kir2-1 sel=–;KCNQ2 W236L pot=–
COc1cccc(CN(C)C(=O)c2ccc(NC(=O)CC3SC(N4CCCC4)=NC3=O)cc2)c1OC (stereo not given),·,–,·,·,
CC(C)(C)n1nnnc1C(c1cccnc1)N1CCN(c2cccc(C(F)(F)F)c2)CC1 (stereo not given),–,–,·,·,
CCC1(C)Cc2c(sc3nnn(CC(=O)Nc4ccccc4)c(=O)c23)CO1 (stereo not given),19,–,–,–,CHO-K1 Tl ctr=–;KCNQ1 pot spec=26.6;KCNQ2 pot conf=41.2;Kir2-1 sel=–;KCNQ2 W236L pot=–
CN(CCCCOc1ccc(F)cc1)Cc1ccccc1,–,–,·,·,
C=CCOc1ccc(CNc2ccc3[nH]c(=O)[nH]c3c2)cc1,–,–,·,·,
CC(CCc1ccccc1)NC(=O)Cc1ccccc1 (stereo not given),·,–,·,·,
CC(C)CCn1c(O)c(N=NC(=O)c2ccco2)c2ccccc21,·,–,·,·,
CC(C)(CC(=O)O)CC(=O)N1CCCN(c2nccc(C(F)(F)F)n2)CC1,·,–,·,·,
O=S(=O)(/C(=C/c1ccc(C(F)(F)F)cc1)c1nc2ccccc2[nH]1)c1ccccc1,–,-7.84,–,–,
Cc1ccc(S(=O)(=O)NCc2ccc3[nH]c(C)cc3c2)cc1,·,–,·,·,
O=C(CCNC(=O)c1ccc(Br)cc1)Nc1ccccc1N1CCCC1,·,–,·,·,
Cc1ccccc1Cn1nc(C)c(NC(=O)c2ccccc2)c1C,–,–,–,–,
Cc1ccc(NC(=O)CNC(=O)CC23CC4CC(CC(C4)C2)C3)c(O)c1,10,–,–,–,CHO-K1 Tl ctr=–;KCNQ1 pot spec=–;KCNQ2 pot conf=25;Kir2-1 sel=–;KCNQ2 W236L pot=–
CCOC(=O)c1c(NC(=S)Nc2ccc(C)cc2)sc2c1CCC2,–,–,·,·,
c1ccc(CNc2ncnc3nc[nH]c23)cc1,–,–,·,·,
CCC(=NCc1ccco1)c1c(C(F)(F)F)[nH]n(-c2nc3ccccc3s2)c1=O,7.8,–,–,–,CHO-K1 Tl ctr=–;KCNQ1 pot spec=–;KCNQ2 pot conf=–;Kir2-1 sel=–
O=c1c2cc(Cl)ccc2nc(-c2ccccc2Cl)n1O,–,–,·,·,
CN(C)Cc1cc2ccccc2c2c1COC2,·,–,·,·,
O=[N+]([O-])c1cccc2c3c([nH]c12)CCCC3,·,–,·,·,
COc1cccc(CNc2ccc3[nH]c(=O)[nH]c3c2)c1OCc1ccccc1,7.93,–,·,·,CHO-K1 Tl ctr=32.2;KCNQ1 pot spec=–;KCNQ2 pot conf=–;Kir2-1 sel=–
Nc1ncccc1OCc1ccc(Cl)c(Cl)c1,5.37,–,–,–,CHO-K1 Tl ctr=–;KCNQ1 pot spec=–;KCNQ2 pot conf=–;Kir2-1 sel=–
O=C(O)C1(c2ccccc2)CCN(S(=O)(=O)c2ccc(Br)cc2)CC1,·,–,·,·,
SMILES,KCNQ2 pot,KCNQ2 block,Kir21 conf inh,HEK293 Tl flux,others
CC(C)Oc1ccc(C(=O)Nc2c3c(nn2C(C)(C)C)CS(=O)(=O)C3)cc1,·,–,·,·,
c1ccc(COc2ccc(OCCCNC3CCCC3)cc2)cc1,·,–,30.0%,–,
O=C(NN1CC(C(=O)OCc2ccc(Br)cc2)CC1=O)c1ccccc1 (stereo not given),9.73,–,–,–,CHO-K1 Tl ctr=12.8;KCNQ1 pot spec=–;KCNQ2 pot conf=55.4;Kir2-1 sel=–;KCNQ2 W236L pot=3.6%
COc1cc(C)c(C(=O)Oc2cc(C)c(C(=O)O)c(O)c2C)c(O)c1C,–,–,·,·,
Cc1ccccc1CNS(=O)(=O)c1ccccc1[N+](=O)[O-],–,–,·,·,
O=C(COc1ccccc1CNCc1ccccc1)Nc1ccccc1,·,–,35%,–,
Cc1cc(C)n(/N=C/c2ccccc2O)c(=O)c1,·,–,·,·,
Cc1cccc(-n2nc3c(c2NC(=O)CCCl)CSC3)c1,·,–,·,·,
COc1ccc(/C=C(\NC(=O)c2ccc(C)cc2)C(=O)Nc2ccc(C(=O)O)cc2)cc1,·,–,·,·,
CCN1CCN(CCNC(=O)CSCc2nc(-c3ccc(OC)c(OC)c3)oc2C)CC1,10,–,–,–,CHO-K1 Tl ctr=22;KCNQ1 pot spec=–;KCNQ2 pot conf=–;Kir2-1 sel=–
Cc1ccc(C(=O)c2ccc(C)cc2)cc1,·,–,·,·,
Cc1ccc(C23CC4CC(CC(CN)(C4)C2)C3)cc1,·,–,39%,–,
COc1ccc(NC(=O)CS(=O)CC(=O)Nc2cccc3cccnc23)cc1 (stereo not given),–,–,·,·,
Cc1ccc(Oc2nc(-c3cccnc3)nc3ccccc23)c([N+](=O)[O-])n1,–,–,·,·,
CCc1ccc(S(=O)(=O)NCCOc2cccc3cccnc23)cc1,·,–,70%,–,
CCN(CC)CCOC(=O)C(Cc1ccco1)Cc1cccc2ccccc12 (stereo not given),·,–,36%,–,
CC(NC(=O)NC(=O)c1cccc(Cl)c1)c1ccccc1 (stereo not given),·,–,·,·,
Cc1cc(C)c(C2=Nn3c(C)nnc3SC2C)cc1C (stereo not given),·,–,·,·,
CC1CCCCN1C(=O)COC(=O)C1CCN(S(=O)(=O)c2c(Cl)cccc2Cl)CC1 (stereo not given),–,–,·,·,
CCOc1cc(N2CCOCC2)c(OCC)cc1NC(=O)COC(=O)CCOc1ccc(C(C)(C)C)cc1,11,–,–,–,CHO-K1 Tl ctr=3.1;KCNQ1 pot spec=–;KCNQ2 pot conf=–;Kir2-1 sel=–;KCNQ2 W236L pot=–
CCN(Cc1ccccc1)S(=O)(=O)c1ccc2c(c1)NC(=O)CS2,–,–,73%,–,
Cc1ccc(OCCNC(=O)c2ccc(NC(=O)CC3SC(N4CCCC4)=NC3=O)cc2)cc1 (stereo not given),–,–,·,·,
COC(=O)c1oc2ccc(Cl)cc2c1-n1cccc1,·,–,·,·,
O=C1CC(c2ccc(O)c(O)c2)Oc2cc(O)cc(O)c21 (stereo not given),–,–,·,·,
O=C(Nc1ncc2c(n1)-c1ccccc1CC2)c1cccs1,9.7,–,–,–,CHO-K1 Tl ctr=–;KCNQ1 pot spec=–;KCNQ2 pot conf=29;Kir2-1 sel=–;KCNQ2 W236L pot=–
SMILES,KCNQ2 pot,KCNQ2 block,Kir21 conf inh,HEK293 Tl flux,others
CCCC(=O)Nc1ccc(NCc2ccc(C)s2)cc1,22,–,–,–,CHO-K1 Tl ctr=–;KCNQ1 pot spec=–;KCNQ2 pot conf=85;Kir2-1 sel=–;KCNQ2 W236L pot=–
O=C(NN(c1ccccc1)c1ccccc1)c1ccccc1F,·,–,·,·,
CC(C)(C)C(=O)NC(=S)NNC(=O)C(c1ccccc1)c1ccccc1,6.6,–,–,66%,CHO-K1 Tl ctr=–;KCNQ1 pot spec=–;KCNQ2 pot conf=–;Kir2-1 sel=–
Cc1ccc(-c2c(C#N)c(N)nc3c2CCCCC3)o1,–,–,·,·,
CC1CCCCN1C(=O)CCS(=O)(=O)c1cc2c(cc1Cl)NC(=O)CO2 (stereo not given),–,–,·,·,
O=C(COc1ccc(Cl)cc1Cl)NC(=O)N1CCCCC1,·,–,·,·,
CCOc1cc(S(=O)(=O)NCc2ccc3c(c2)OCO3)c(C)cc1C,·,–,65%,–,
CCCc1ccccc1OCCNS(=O)(=O)c1cc2c(cc1C)OCC(=O)N2,–,–,64%,–,

# Compound activity from PubChem BioAssay.
